Bioassay records as filed in PubChem.
HSP90 inh: inhibitors of HSP90 luciferase refolding in rabbit reticulocyte lysate | hit rate 0.91% among 290,000 | luciferase refolding luminescence, 3 h | inhibition, % at 5.6 µM;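 active = inhibition above the screen-wide mean plus 3 SD, computed separately per campaign, cut at about 16% in these data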;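 note: 0% = DMSO wells and 100% = 60 µM geldanamycin wells; inhibitors lower the luminescence because luciferase stays unfolded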
Mdm2 MdmX PPI: human Mdm2/MdmX binding inhibition; SaOS-2 split-luciferase Mdm2/MdmX complementation, luminescence; AID 485346; hit rate 3% among 330,000; O15151+Q00987; inhibition, % at 8 µM;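 active = inhibition of at least 50% at 8 µM in the primary screen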
KKLEB cytotox: counter-screen for CF NF-kB inhibitors: cytotoxicity. KKLEB CF airway cells viability, ATPlite luminescence, overnight; stronger effect = lower value; cells stimulated with P. aeruginosa culture filtrate. activity change (cytotoxicity), % at 5 µM. hit rate 0.36% among 360,000;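 active = corrected activity change at or below -50% at 5 µM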
Peg3 promoter: Peg3 promoter activity inhibition. HeLa PEG-Prom luciferase reporter, luminescence, overnight. hit rate 1.7% among 360,000. inhibition, % at 20 µM;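 active = inhibition of at least 50% at 20 µM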
CF NFkB block: cystic fibrosis NF-kB activation inhibition; KKLEB NF-kB-GFP reporter, PAF-induced, GFP fluorescence overnight; inhibition, % at 5 µM; hit rate 0.86% among 360,000; AID 588850;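 active = at least 50% inhibition at 5 µM, scaled per plate between neutral and stimulator controls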;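 note: PAF is a Pseudomonas aeruginosa culture filtrate used as stimulus; plate controls were PAF-stimulated DMSO wells for no effect and unstimulated DMSO wells for full effect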
LGR2 inh: inhibitors of bursicon-induced Drosophila LGR2 receptor cAMP signaling. hit rate 0.35% among 380,000. HEK293 LGR2, CRE-luciferase, bursicon-stimulated, 4 h. AID 720647. inhibition, % at 9.99 µM;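 active = drop in luminescence signal, shown as inhibition above about 50% in the replicate tests, limit read from the data, passing the limit was not always enough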;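 note: agonist challenge used bursicon conditioned medium at about half maximal strength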
HSP90 confirm: confirmation of HSP90 inhibitors; shares compounds with HSP90 inh; AID 1846; rabbit reticulocyte lysate, luciferase refolding luminescence, 3 h; inhibition, % at 5.9 µM; hit rate 64% among 2,300; in the data active = inhibition above about 18%;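 note: 0% = vehicle wells and 100% = reference inhibitor wells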
FLuc counter: counter-screen for HSP90 inhibitors: inhibitors of firefly luciferase | shares compounds with HSP90 inh | AID 1847 | purified native firefly luciferase, luminescence | inhibition, % at 5.9 µM | hit rate 48% among 2,300;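 active = inhibition above the mean inhibition of all tested sample wells plus 3 SD, cut at about 10% in these data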;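 note: 0% = DMSO with luciferase and 100% = wells lacking luciferase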
Target sequence (P08659 whole entry, looked up): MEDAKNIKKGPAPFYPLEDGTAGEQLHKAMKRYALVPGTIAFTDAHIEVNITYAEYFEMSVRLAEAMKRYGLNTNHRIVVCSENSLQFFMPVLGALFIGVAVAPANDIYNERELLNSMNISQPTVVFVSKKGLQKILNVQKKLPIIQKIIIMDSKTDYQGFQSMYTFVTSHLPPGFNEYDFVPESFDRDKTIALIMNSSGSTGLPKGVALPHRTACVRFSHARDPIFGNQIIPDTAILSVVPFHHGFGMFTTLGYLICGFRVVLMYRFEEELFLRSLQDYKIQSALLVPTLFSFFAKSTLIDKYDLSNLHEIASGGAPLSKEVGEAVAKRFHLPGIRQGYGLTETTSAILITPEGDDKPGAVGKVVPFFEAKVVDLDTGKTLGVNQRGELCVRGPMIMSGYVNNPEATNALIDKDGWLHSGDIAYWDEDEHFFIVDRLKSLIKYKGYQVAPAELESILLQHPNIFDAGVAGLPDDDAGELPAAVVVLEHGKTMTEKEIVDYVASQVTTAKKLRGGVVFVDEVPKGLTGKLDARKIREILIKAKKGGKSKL
The depositor's hits bear a star; . = no result given. Rows were chosen to be rich in hits. Some 3.6% of all compounds tested hit in one or more screens of this group.

SMILES	HSP90 inh	Mdm2 MdmX PPI	KKLEB cytotox	Peg3 promoter	CF NFkB block	LGR2 inh	HSP90 confirm	FLuc counter
C[C@@H]1CN([C@@H](C)CO)C(=O)c2cc(NC(=O)Nc3ccc(F)cc3)ccc2O[C@@H](C)CCCCO[C@H]1CN(C)C(=O)CCCN(C)C	.	.	.	.	.	6.6	.	.
Cc1ccc(C(=O)Nc2cccc(C(=O)N/N=C/c3ccccc3F)c2)cc1	18.8*	-4.2	2.5	14.6	-2.1	-73.8	-2.0	-14.5
COc1cccc(Cn2cccc(NC(=O)NCc3ccccc3)c2=O)c1	17.9*	10.0	-13.5	-22.9	9.6	11.2	2.4	-6.1
C[C@H]1CN([C@@H](C)CO)C(=O)c2cc(C3=CCCCC3)cnc2O[C@@H]1CN(C)C(=O)CN1CCOCC1	.	.	.	.	.	-4.1	.	.
Cc1cc(Nc2ccccc2C(=O)O)nc2nc3ccccc3c(=O)n12	2.9	-0.8	0.1	7.0	-16.1	.	.	.
COCC#Cc1ccc2c(c1)O[C@@H](CN(C)S(=O)(=O)c1ccc(OC)cc1)[C@H](C)CN([C@H](C)CO)S2(=O)=O	.	.	.	.	.	-15.8	.	.
COc1ccc2c(c1)c(C(=O)O)c(C)n2-c1ccccc1	1.5	7.3	-1.2	5.8	0.9	7.1	.	.
C[C@H](CO)N1C[C@H](C)[C@@H](CN(C)C(=O)C2CCC2)Oc2cc(C#CCN(C)C)ccc2S1(=O)=O	.	.	.	.	.	1.1	.	.
COc1ccc(Nc2ncnc3ccc([N+](=O)[O-])cc23)c(OC)c1	-4.6	36.8	-7.7	23.4	15.3	10.4	.	.
CC(C)(C)C(=O)Nc1ccc(-c2cc3cc(Cl)ccc3o2)cc1	39.8*	19.7	-15.0	-104.7	15.6	.	23.8*	12.5*
Cc1ccc(NC(=O)NCCN2CCCCC2)cc1Cl	-3.1	27.9	6.5	-0.6	3.6	5.6	.	.
CN(C)c1ccc(C(=S)NCc2ccco2)cc1	56.7*	-49.3	6.3	37.8	-10.2	.	64.8*	37.8*
C[C@H](CO)N1C[C@H](C)[C@H](CN(C)Cc2ccc(C(=O)O)cc2)Oc2ccc(NC(=O)Cc3ccccc3)cc2CC1=O	.	.	.	.	.	-5.2	.	.
N/C(=N\OC(=O)c1ccccc1[N+](=O)[O-])c1ccccn1	0.0	33.4	-5.6	-98.6	5.4	19.7	.	.
Cc1cc(C(=O)COC(=O)c2cccn2C)c(C)n1Cc1ccco1	40.2*	-25.5	-23.3	-49.5	16.5	52.9*	65.8*	65.6*
CCCC#Cc1ccc2c(c1)O[C@H](CN(C)C(=O)NC(C)C)[C@@H](C)CN([C@H](C)CO)S2(=O)=O	.	.	.	.	.	0.7	.	.
N#CCCSc1ncnc2c1oc1ccccc12	25.9*	-11.8	-6.5	-35.1	0.3	.	-11.1	-19.6
CCCNC(=O)N1CC(=O)N2[C@H](C1)[C@H](c1ccc(-c3ccc(C)cc3)cc1)[C@@H]2CO	.	.	.	.	.	-6.3	.	.
COc1ccc(-n2c(C)cc(/C=N/Nc3nnc(C)n3N)c2C)cc1	74.5*	11.9	-8.8	0.5	3.0	3.3	-5.2	-6.7
COc1ccc(C#Cc2cnc3c(c2)C(=O)N([C@@H](C)CO)C[C@@H](C)[C@@H](CN(C)CC2CC2)O3)cc1	.	.	.	.	.	23.5	.	.
O=S(=O)(O)c1cccc(N=Nc2c(O)ccc3ccccc23)c1	33.2*	16.6	13.1	13.7	-5.2	-3.6	34.3*	-0.5
COc1ccc(OC)c(/C(C)=N/Nc2ccc(C(=O)O)cc2)c1	36.4*	6.3	-7.6	-43.3	16.2	-8.9	25.2*	32.5*
COc1ccc(OC)c(Nc2nc(-c3sc(NC(=O)c4ccccc4)nc3C)cs2)c1	27.2*	31.3	.	.	.	.	19.1*	-4.9
C[C@H]1CN([C@@H](C)CO)C(=O)c2cccc(N(C)C)c2O[C@H]1CN(C)S(=O)(=O)c1ccc(F)cc1	.	.	.	.	.	-3.7	.	.
Cc1ccc2oc(=O)c(/C=C(\O)c3cccs3)nc2c1	18.1*	-13.0	-2.6	-34.6	-1.4	.	41.6*	-16.4
SMILES	HSP90 inh	Mdm2 MdmX PPI	KKLEB cytotox	Peg3 promoter	CF NFkB block	LGR2 inh	HSP90 confirm	FLuc counter
CN(C)c1ccc(/C=C2\SC(N3CCCCC3)=NC2=O)cc1	45.1*	30.2	-10.9	-45.8	-15.7	45.4	55.0*	59.8*
Cc1ccsc1/C=N\NC(=O)c1n[nH]c2c1CCC2	19.9*	3.4	-14.7	44.3	15.9	78.4*	47.5*	43.0*
COc1ccc(/C(=N/Nc2ncnc3ccccc23)C(=O)O)cc1	3.9	-50.7	2.8	-129.2	6.5	-96.9	.	.
O=C(Nc1ccc(C(=O)N2CCCC2)cc1)c1cccc(C(F)(F)F)c1	20.8*	-4.1	-16.4	-5.0	18.9	-24.8	-7.8	-12.7
O=[N+]([O-])c1ccc(S(=O)(=O)N2CCN=C2SCc2ccc(F)cc2)cc1	34.6*	10.0	-2.5	15.7	7.2	7.4	70.3*	-4.5
N/C(=N\OC(=O)C1CCCCC1)c1cccnc1	-1.7	27.4	-9.5	-21.2	14.7	-32.8	.	.
C[C@H](O)C#Cc1cnc2c(c1)C(=O)N([C@@H](C)CO)C[C@H](C)[C@@H](CN(C)C(=O)Cc1ccccn1)O2	.	.	.	.	.	6.9	.	.
CCNC(=O)C[C@@H]1CC[C@@H]2[C@H](COc3ccc(NC(=O)Nc4ccccc4C)cc3C(=O)N2C)O1	.	.	.	.	.	-4.7	.	.
O=C(O)CSc1nnc(NC(=O)c2ccc3c(c2)OCO3)s1	25.9*	10.0	-18.7	39.0	8.4	26.6	26.2*	-7.6
CCc1ccc(NC(=O)CSc2nc3ccccc3nc2N2CCCCC2)cc1	2.8	37.2	-2.1	-17.6	7.5	-25.9	.	.
N#Cc1c(NC(=O)c2nc3ncccn3n2)sc2c1CCCCC2	65.1*	17.3	9.2	-40.4	-13.4	22.7	78.4*	28.4*
COc1ccc2c3c([nH]c2c1)[C@H](CO)N(C(=O)C1CCCC1)CC31CN(C(=O)c2ccncc2)C1	.	.	.	.	.	12.3	.	.
C[C@H]1CN([C@@H](C)CO)C(=O)c2cc(Br)cnc2O[C@@H]1CN(C)C(=O)Nc1ccccc1	.	.	.	.	.	-20.5	.	.
Cc1cccc2c3nc4ccccc4nc3n(CCCN3C(=O)c4ccccc4C3=O)c12	24.9*	.	8.2	-40.2	3.6	26.5	5.8	-5.0
CCOC(=O)c1c(NC(=O)C2COc3ccccc3O2)sc(C(C)=O)c1C (configuration not stated)	-0.7	16.4	0.7	44.2	-8.9	1.6	.	.
O=C(Nc1cccc(C(=O)O)c1)Nc1cccc2ccccc12	18.7*	10.4	-3.7	-28.1	0.7	-5.9	31.7*	15.3*
CCCN(C)C[C@@H]1Oc2cc(-c3ccccc3C)ccc2S(=O)(=O)N([C@H](C)CO)C[C@@H]1C	.	.	.	.	.	0.4	.	.
CCC(=O)N1CC2(C1)[C@H](c1ccccc1)[C@@H](CO)N2S(=O)(=O)Cc1ccccc1	.	.	.	.	.	0.9	.	.
CCOC(=O)C1CCN(c2ccc(-c3cccs3)nn2)CC1	27.0*	-2.2	4.8	-32.4	6.7	12.5	34.2*	38.5*
Cn1c2ccccc2c(=O)c2ccc(C#CC3(N)CCCCC3)cc21	33.7*	35.8	-20.1	51.6*	-6.6	4.8	30.1*	9.0
